Pf growth 96h – inhibits malaria parasite growth, 96 h; P. falciparum luciferase reporter growth, 96 h; actives 6.9% (n = 320,000); Potency, µM (highest dose often 28.7 µM), for inactives: top-dose activity change, negative = inhibition, usual class: inhibitors; note: potency is the fitted concentration of half-maximal effect
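Parasite growth measured via integrated firefly luciferase reporter in P. falciparum. Infected erythrocytes at 2% hematocrit, 0.05% parasitemia final were treated 96 hours at 37 C under 5% CO2, and luminescence was read.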
HCV inhibitor – HCV inhibition; Huh7.5.1 HCVcc-Cre infection, luciferase reporter, 44 h; Potency, µM (doses to about 41.8 µM), inactives show at the top dose activity change, negative = inhibition, actives largely listed as inhibitors; actives 3.4% (n = 340,000); note: potency is the fitted concentration of half-maximal effect
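1,000 cells/well; 4 h culture; + compound; + HCVcc-Cre (~0.5 moi); 44 h; luciferase substrate, RT 15 min; read 15 sec.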
Pf growth 48h – P. falciparum growth inhibition at 48 hours (one generation) | P. falciparum luciferase growth in erythrocytes, 48 h | Potency, µM (highest dose often 28.7 µM), without a hit: at the top dose activity change, negative = inhibition, actives largely listed as inhibitors | actives 5.9% (n = 310,000) | AID 504832; note: potency is the fitted concentration of half-maximal effect
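Parasite viability was followed by luminescence of a genomically integrated firefly luciferase. Cultures held 0.1% parasitemia at 2% hematocrit (final), incubated under 5% CO2 at 37 C.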
HCMV antiviral – blocks human cytomegalovirus replication; activity change, negative = inhibition, % at 57.5 µM; AID 1259415; actives 4.5% (n = 410,000); HFF cells, HCMV-luciferase reporter, 72 h; stronger effect = lower value; in the data active = activity change below about -60%; inconclusive = no clear call, values can overlap the other calls; inactive = above about -39%
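Human foreskin fibroblasts infected with luciferase-reporter HCMV at MOI 1 PFU/cell, compounds at two doses. Luciferase measured 72 h post infection; normalized to buffer-only basal and Salinomycin (10uM) controls.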
Active calls of the source: *; ? = inconclusive; . = not tested or not shown; ! = not confirmed by another sample; [ ] = dose if it differs, or a comment. In the library only some 13% were active in any assay of this set; here they are far more common. Unless noted, calls come from the whole dose curve; as a rule, active = well fitted inhibition curve with a large enough effect; inconclusive = small, poorly fitted or top-dose-only effect, or another doubt; inactive = no such curve, though single readings can be large or run the other way. % is set by controls: 0 for no effect and ±100 for the full control effect.

SMILES	Pf growth 96h	HCV inhibitor	Pf growth 48h	HCMV antiviral
O=C(c1ccc2c(Cl)c3c(nc2c1)CCCC3)N1CCC(N2CCCCC2)CC1	?	?	-2%	-60*
CCc1ccc(NS(=O)(=O)c2ccc3[nH]cc(C(=O)NCCCOC(C)C)c(=O)c3c2)cc1	.	.	.	-1
Cc1ccc(-n2ccc(-c3nn(-c4ccccc4)ccc3=O)n2)cc1	7.4µM*	-22%	?	?
Cc1nc(C)c(-c2csc(Nc3ccccn3)n2)s1	-9%	8.9µM*	247%	-20
Cc1ccc(N2CC(C(=O)NC3CCCCCC3)CC2=O)cc1 (centres undefined)	.	.	.	-64*
COCCCNC(=O)Cn1nc(-c2cccc(OC)c2)ccc1=O	10µM*	16%	8%	22
S=C(Nc1ccc(Cl)c(Cl)c1)NC1CCCCC1	0%	?	13µM*	-99*
COc1ccc2c(C)c(CC(=O)NCCc3ccccc3)c(=O)oc2c1OC	.	.	.	-15
COC(=O)C1=CN(Cc2ccccc2)C=C(C(=O)OC)C1c1ccc(O)c(OC)c1	240%	0%	13µM*	-6
Cc1ccc(-c2csc(N3CCC[C@@H]3C(=O)NCCn3c([C@H](C)N)nc4ccccc43)n2)cc1	.	.	.	0
CCOc1ccc(C(=O)Nc2cccc(NC(=O)c3cccs3)c2)cc1[N+](=O)[O-]	12µM*	?	-16%	-40
COc1cccc(-n2c(SCC(=O)Nc3c(C)cc(C)cc3C)nc3c([nH]c4ccccc43)c2=O)c1	.	.	.	-80*
Cc1ccccc1OCCSc1nc2ccc(NC(=O)c3cccs3)cc2s1	.	.	.	-39
O=C(Nc1ncc2c(n1)-c1ccccc1CC2)C1CC1	?	?	?	-7
CCS(=O)(=O)N1CC(=O)N(c2cccc(C)c2C)C(C)(C(=O)NC2CCCCCC2)C1 (centres undefined)	.	.	.	0
Cc1ccc2c(c1)c1c(c(=O)n(-c3ccccc3)c(=O)n1Cc1ccccc1C)n2C	.	.	.	19
CCOC(=O)c1c(NC(=O)Cn2nc(C(=O)O)c3ccccc3c2=O)sc2c1CCC(C)C2 (centres undefined)	35%	-10%	-5%	-28
Cc1ccccc1NC(=S)NCCC(c1ccccc1)c1ccccc1	0%	4%	-2%	-7
CC(C)SCC(=O)Nc1ncc2c(n1)-c1ccccc1CC2	18%	?	?	-64*
O=C(N/N=C/C=C\c1ccccc1[N+](=O)[O-])c1cccs1	2.9µM*	?	17%	-4
CCn1c(=O)c2cc(C(=O)NCCCN(C)Cc3ccccc3)sc2c2ccccc21	.	.	.	-70*
COC(=O)c1c(NC(=O)Cn2cc([N+](=O)[O-])cn2)sc2c1CCC2	-3%	?	3%	-38
CCCN(CCC)C(=O)Cn1c(=O)n(-c2ccc(CC)cc2)c(=O)c2c3c(sc21)CCC3	.	.	.	-14
COc1ccc(C(=O)N2CCCC(c3cc(C(=O)Nc4ccccc4)no3)C2)cc1 (centres undefined)	.	.	.	-73*
CCOc1ccc2nc(NC(=S)N(C)C)sc2c1	?	?	.	15
SMILES	Pf growth 96h	HCV inhibitor	Pf growth 48h	HCMV antiviral
CCOc1ccc(-c2csc(NC(=O)c3ccco3)n2)cc1	10µM*	-18%	20%	120
CN1/C(=C/C(=O)c2ccc(Cl)cc2)Sc2cc3c(cc21)OCO3	9%	7%	121%	-14
COc1cc2ncnc(NCc3ccc4c(c3)OCO4)c2cc1OC	?	-14%	12µM*	-28
COc1cc(C(CCN2CCOCC2)c2c(OC)cc(OC)c3c(C)cc(=O)oc23)cc(OC)c1OC (centres undefined)	?	-1%	13µM*	53
COC(=O)CNC(c1ccccc1)c1cc(Br)ccc1NC(C)=O (centres undefined)	0%	4%	3%	-26
CCOc1cc(C(=O)Nc2ccc(S(=O)(=O)Nc3cc(C)on3)cc2)cc(OCC)c1OCC	10µM*	14%	?	9
CC(C)CCNC(=O)C(=O)Nc1cc2c3c(c1)CC(=O)N3CCC2	0%	-4%	-5%	3
COc1cccc(NC(=O)COc2ccc3c(c2)CCC3)c1	0%	?	28%	32
O=C(Nc1ccc(Br)cc1)N1CCC(CN2CCCC2)CC1	.	.	.	-19
O=C(Nc1ccc(F)cc1F)c1cc2nc(-c3ccco3)cc(C(F)(F)Cl)n2n1	.	.	.	-6
CN1/C(=C\C(=O)COC(=O)c2ccc(O)cc2)C(C)(C)c2ccccc21	?	?	1%	-21
O=C(Nc1cccc2cccnc12)c1ccc(-c2cccc(Cl)c2)o1	.	.	.	16
COC(=O)c1cc(-c2ccc(S(=O)(=O)N3CCCC3)cc2)c(C(F)(F)F)s1	?	-9%	?	-28
Oc1c(Br)cc(Br)cc1/C=N/NC(=S)N[C@H]1CC2C=CC1C2 (some centres undefined)	?	-4%	?	?
Cc1cccc(NC(=O)Nc2ccccn2)c1C	79%	-12%	89%	-18
COc1cccc(-c2nc(CS(=O)(=O)CC(=O)Nc3ccc(C(C)=O)cc3)c(C)o2)c1	0%	11µM*	-14%	10
COc1cc(NC(=O)Cn2nc(C(F)(F)F)c3c2CCCC3)cc(OC)c1OC	.	?	10µM*	-26
COc1ccc(-n2nc(C(=O)N3CCN(c4cccc(C)c4C)CC3)c3c4ccccc4n(C)c3c2=O)cc1	.	.	.	18
S=C1NCN(CC2CC2)CN1	.	.	.	-6
CCOc1ccc(C2C(C#N)=C(N)Oc3cc(C)n(Cc4ccco4)c(=O)c32)cc1OC (centres undefined)	.	-14%	?	-19
COC(=O)C1=CN(Cc2ccc(OC)c(OC)c2)C=C(C(=O)OC)C1c1ccc(O)cc1	52%	23%	?	20
CC[C@@]1(O)CC2CN(CCc3c([nH]c4ccccc34)[C@](C(=O)OC)(c3cc4c(cc3OC)N(C)C3[C@@](O)(C(=O)OC)C(OC(C)=O)[C@]5(CC)C=CCN6CC[C@@]43C65)C2)C1 (some centres undefined)	0.54µM*	.	0.76µM*	.
CN1CCc2nc3sc(C(=O)c4ccc(F)cc4)c(N)c3cc2C1	.	.	.	5
CCOC(=O)CCn1nc(C)c2c(C)n(-c3ccccc3)nc2c1=O	.	.	.	28
CCOC(=O)c1ccc(S(=O)(=O)N2CCC(C(=O)NCc3ccccc3OC)CC2)cc1	8.3µM*	-4%	?	10
SMILES	Pf growth 96h	HCV inhibitor	Pf growth 48h	HCMV antiviral
CCCCn1c(N)c(N(CC(C)C)C(=O)C2CCN(S(=O)(=O)c3ccc(F)cc3)CC2)c(=O)[nH]c1=O	?	13%	?	-4
COc1cc(C2C(C#N)=C(N)N(N(C)C)C3=C2C(=O)CC(C)(C)C3)cc(OC)c1OC (centres undefined)	?	5%	-16%	-82*
CN1CCN(C(=O)c2ccc3c(c2)N(Cc2ccc(C(F)(F)F)cc2)C(=O)c2ccccc2S3)CC1	.	.	.	-15
CCCCNC(=O)CS(=O)Cc1nc(-c2cccs2)oc1C (centres undefined)	8.3µM*	11%	.	74
CCCCCCCCNC(C)C(O)c1ccc(SC(C)C)cc1 (centres undefined)	0.93µM*!	-4%[8.37 µM]	1.9µM*	-82*
CCOc1ccc(C(c2c(O)cc(C)n(Cc3ccco3)c2=O)N2CCN(c3ccccc3)CC2)cc1 (centres undefined)	.	.	.	7
CSc1ccc(NC(=O)NCCCN2CCC(Cc3ccccc3)CC2)cc1	?	10µM*	8.3µM*	-63*
